# The panel holds about 83,000 compounds, 20% with a hit somewhere; the sample as a whole holds those more often.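 Cells were grown in 96-well plates and exposed to the test compound at a single concentration for 48 hours; results are reported as percent growth, with values below 10 considered active.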 Unmarked numbers belong to inactive results. Activity calls are given as the source filed them.
# Tests used:
# Experiment in all cases: NCI-60 one-dose screen, 48 h (100 = growth as untreated, 0 = no growth, -100 = all killed)
# Settings in all cases: 10 µM unless noted
# [1] = test system: SR leukemia
# [2] = test system: RPMI-8226 leukemia
# [3] = test system: OVCAR-5 ovarian
# [4] = test system: OVCAR-4 ovarian
# [5] = test system: SK-OV-3 ovarian
# [6] = test system: IGROV1 ovarian
# [7] = test system: OVCAR-3 ovarian
# [8] = test system: HS 578T breast
# [9] = test system: NCI/ADR-RES ovarian
# [10] = test system: T-47D breast
# [11] = test system: BT-549 breast
# [12] = test system: MDA-MB-435 melanoma
# [13] = test system: SW-620 colon
# [14] = test system: MCF7 breast
# [15] = test system: HCT-116 colon
# [16] = test system: HCC-2998 colon
# [17] = test system: KM12 colon
# [18] = test system: OVCAR-8 ovarian
Compound,growth [1],growth [2],growth [3],growth [4],growth [5],growth [6],growth [7],growth [8],growth [9] [%],growth [10],growth [11],growth [12],growth [13],growth [14],growth [15],growth [16],growth [17],growth [18] [%]
c1ccc2cc(C[n+]3ccn(CCCCCCCCCCCCn4cc[n+](Cc5ccc6ccccc6c5)c4)c3)ccc2c1,-50% (active),-70.7% (active),-25.3% (active),-60.1% (active),-47.9% (active),-73.8% (active),-88.7% (active),-59.2% (active),61.7,-53.1% (active),-82.8% (active),-97.1% (active),-55.7% (active),-70.5% (active),-61.8% (active),-83.4% (active),-86.9% (active),
Cc1ccc(S(=O)(=O)N/N=C/C2(c3ccccc3)CC2)cc1,101%,96.9%,109%,98.8%,110%,116%,111%,102%,107,101%,102%,104%,97.1%,88.6%,98.7%,111%,107%,
c1ccc2cc(C[n+]3ccn(CCCCCCn4cc[n+](Cc5ccc6ccccc6c5)c4)c3)ccc2c1,69%,65.5%,60.4%,40.8%,55.6%,58.1%,62.4%,68.5%,100,38.5%,9.69% (active),59.2%,95.5%,49.8%,45.2%,59.4%,41.2%,
COc1ccc(-c2nc(NN)c3c(C)nn(-c4ccc(F)cc4)c3n2)cc1,28.3%,54.8%,95.6%,62.7%,29.4%,51.2%,12%,25%,34.7,38.6%,46.8%,0.816% (active),22.9%,26.2%,18.7%,76.6%,29.1%,
CN1C(=C2C(=O)OC(C)(C)OC2=O)CCC1C(=O)NCc1ccc(Cl)cc1Cl (stereo not drawn),94.7%,82.9%,94.9%,98.2%,85.8%,99.8%,101%,97.5%,101,97.4%,107%,109%,104%,98.3%,88.3%,96.5%,98.5%,
CCOC(=O)c1c2c(n(-c3ccc(C#N)cc3)c1-c1ccccc1)C=CCC2,92.1%,85.8%,96.7%,77.2%,89.6%,77.9%,105%,99.3%,94,72.6%,97.8%,95.3%,96.9%,76.4%,66.2%,90.5%,91.8%,
C=C1C(=O)O[C@H]2[C@H]1CC/C(COC(=O)CCC(=O)NCCOCCOCC(=O)Nc1ccc(OC)c(C(N)=O)c1O)=C\CC[C@@]1(C)O[C@@H]21,46.8%,87%,109%,110%,96.7%,59.2%,85%,109%,103,87.1%,85.9%,97.8%,64.2%,74.6%,69.5%,112%,102%,
O=C1CCC(C(=O)NCCNCCNC(=O)C2CCC(=O)N2)N1 (stereo not drawn),103%,95.8%,112%,109%,98%,110%,106%,94.1%,105,85%,81.3%,104%,94.8%,98.3%,87.8%,105%,102%,
CC(C)c1cc(C(C)C)c(S(=O)(=O)Oc2ccc(NC(=O)c3ccc(Cl)cc3)cc2)c(C(C)C)c1,25.9%,16.4%,86.4%,39.6%,78.2%,47.1%,31.6%,39.5%,35.6,7.98% (active),20.4%,41.4%,21.7%,16.3%,8.78% (active),26.3%,18.4%,
CC1(C)C2CC1C1(/C=N\Nc3ccccc3)C(C2)C(C#N)(C#N)C1(C#N)C#N (stereo not drawn),92.4%,90.1%,103%,82.5%,97.4%,64.8%,84.7%,93.9%,87.8,72.6%,107%,104%,101%,94.8%,83.9%,94.6%,81.3%,
COc1ccc(C(=O)n2nc(-c3ccccc3)nc2N)cc1OC,80.6%,92.1%,96.7%,90.9%,80.8%,73.5%,94.5%,92.1%,96.5,56.4%,94.6%,109%,90.3%,44.3%,98.2%,97.9%,85.8%,
COc1ccc(CN2c3ccccc3Sc3ccccc32)c(F)c1,12.2%,12.2%,50.2%,61.6%,30.4%,50.3%,-20.4% (active),21.6%,22,11.9%,56.5%,-51% (active),10.3%,22.6%,15.7%,61.6%,25.8%,
Nc1ccccc1-c1cc2c(c3c1[nH]c1ccccc13)CCCCC2,94.2%,99.3%,108%,105%,115%,97%,102%,95.2%,94.8,86.8%,108%,112%,96.2%,76%,76.3%,106%,88.9%,
Cc1nc(NC(=O)COc2ccc(/C=C3\Cc4ccc(Cl)cc4C3=O)cc2)sc1C,93.2%,103%,105%,113%,114%,-69.8% (active),105%,139%,96.3,109%,328%,96.8%,107%,88.6%,109%,90.9%,119%,
C=C1C(=O)O[C@H]2[C@H]1CC/C(COC(=O)NCCOCCOCC(=O)Nc1ccc(OC)c(C(N)=O)c1O)=C\CC[C@@]1(C)O[C@@H]21,7.91% (active),16%,90.9%,71%,109%,24.7%,45.8%,90.1%,94.6,47.8%,68.6%,53.7%,18.5%,32%,32.8%,90.4%,95.2%,
Cc1nn(-c2ccccc2)c2c1N=c1s/c(=C\c3ccc(C(F)(F)F)cc3)c(=O)n1CN2,97.9%,16.2%,93.4%,51.2%,91.5%,68.3%,138%,96.9%,40.4,54%,72.2%,61.4%,75.7%,56.9%,27.8%,74.2%,97.2%,
O=C(Nc1ccc(OS(=O)(=O)c2ccc(F)cc2)cc1)c1ccc(Cl)cc1,91.4%,94.2%,102%,106%,105%,95.7%,102%,104%,93.1,78.1%,97.4%,117%,108%,92.9%,95.5%,106%,103%,
Cc1cc(=O)[nH]c(=O)n1Cc1cn(-c2c3ccccc3nc3ccccc23)nn1,11.4%,55.5%,120%,106%,96.2%,33%,90.7%,100%,106,-5.49% (active),90%,95.6%,83.9%,2.54% (active),63.1%,62.5%,,

Compound,growth [1],growth [2],growth [3],growth [4],growth [5],growth [6],growth [7],growth [8],growth [9] [%],growth [10],growth [11],growth [12],growth [13],growth [14],growth [15],growth [16],growth [17],growth [18] [%]
O=C(COc1ccc(/C=C2\Cc3ccc(Cl)cc3C2=O)cc1)Nc1nc2ccccc2s1,75.5%,93.1%,108%,109%,104%,-61.5% (active),104%,91%,99.2,101%,124%,113%,112%,103%,102%,115%,117%,
OC(c1ccccc1)C(NC(Cc1ccccc1)c1ccccc1)c1ccccc1 (stereo not drawn),91.4%,73.6%,90.8%,89.1%,91.7%,67%,96.9%,92.2%,82.6,73.6%,91.4%,97.9%,90%,104%,77.1%,96.1%,89.1%,
C=C1C(=O)O[C@H]2[C@H]1CC/C(COC(=O)C(C)c1ccc(CC(C)C)cc1)=C\CC[C@@]1(C)O[C@@H]21 (stereo partly drawn),-1.31% (active),-23% (active),74.1%,8.73% (active),102%,-69% (active),1.75% (active),-4.39% (active),14.6,-35% (active),-1.34% (active),-11.7% (active),-60.1% (active),9.15% (active),-73.7% (active),72.2%,31.8%,
COc1ccc(C2CC(c3ccc(Nc4nc(Nc5ccc(F)cc5)nc(Nc5ccc(Cl)cc5)n4)cc3)=NN2C(C)=O)cc1 (stereo not drawn),107%,90.8%,104%,99.3%,107%,40.4%,128%,108%,85,72.5%,143%,97.1%,109%,105%,94.6%,99.7%,135%,
Cc1ccc2c(-c3cc(-c4ccccc4)nc(N)c3C#N)cc(=O)oc2c1,100%,101%,96.9%,114%,104%,110%,106%,90.2%,95.2,86%,75.8%,106%,107%,100%,87.1%,96.4%,97.4%,
CCc1ccc(Oc2c(-c3ccc(OCc4ccc(Cl)cc4)cc3O)n[nH]c2C(F)(F)F)cc1,12.7%,1.99% (active),85.9%,16.5%,27%,22%,0.589% (active),27.9%,16.5,-2.85% (active),34.7%,7.72% (active),17.4%,4.9% (active),-5.05% (active),62.2%,19.5%,
CC(C)(C)NC(=O)C(OC(=O)c1cccc(Cl)c1)c1ccc(Cl)cc1 (stereo not drawn),103%,102%,94.5%,105%,93.1%,104%,103%,110%,101,96.8%,82.9%,107%,103%,95.8%,74.7%,107%,100%,
c1cc(NCCc2ccncc2)nc(-n2cnc3ccccc32)c1,58.2%,68.5%,98%,96.7%,97.2%,73.1%,96.2%,98.2%,90.7,80.4%,98.4%,95.8%,94.2%,84.2%,81.7%,104%,53.3%,
COc1ccc(-c2nc3sc(-c4ccccc4)cn3n2)cc1,41.2%,78.6%,108%,62.2%,67.8%,47.8%,58.2%,59.9%,34,34.6%,73.3%,-8.6% (active),35.1%,25.1%,40%,77.3%,29.5%,
Cc1cc2[nH]c(=O)c3c4ncccc4cn3c2cc1C,-1.41% (active),2.89% (active),,,87.4%,24.5%,-21.7% (active),101%,34.3,56.5%,105%,11.1%,-26.9% (active),11.6%,-77.1% (active),13.7%,25.1%,39.6
CCCCCCNC(=O)Oc1ccc(/C(=C(\C)c2ccc(Cl)cc2)c2ccc(OCCCN(C)C)cc2)cc1,-13% (active),79%,75.1%,76%,94.4%,67%,87.8%,74.5%,83.2,61.1%,90.6%,72.4%,87.9%,25.2%,36.9%,82.3%,59.6%,
NS(=O)(=O)c1ccc(N=Nc2ccc(-c3nn4cc(-c5ccccc5)nc4s3)cc2)cc1,90.6%,105%,103%,99.7%,88.8%,117%,102%,94.2%,107,87.6%,84.8%,101%,96.2%,94%,88.8%,104%,,
COc1ccc(-c2nc3sc(-c4ccc(Cl)cc4)cn3n2)cc1,51.1%,44.9%,52%,-63.3% (active),49.5%,7.07% (active),24.7%,27%,45.6,54.9%,97.6%,75%,59.6%,48.9%,-16.3% (active),78.6%,,
Cc1ccc(C(=O)NN2C(=O)CSC2c2cccc([N+](=O)[O-])c2)cn1 (stereo not drawn),109%,82.7%,94.7%,95%,114%,73.3%,92.9%,124%,95.2,96.1%,104%,97%,98.3%,112%,99.6%,84%,106%,
CCS(=O)(=O)c1ncnc2nc[nH]c12,97.8%,95.9%,98.1%,106%,95.2%,109%,111%,97.6%,104,89.8%,90.9%,104%,99.8%,89.2%,87.3%,107%,108%,
COc1cccc(Cc2nn3cc(-c4ccccc4)nc3s2)c1,16.3%,33.7%,114%,98.4%,103%,86.4%,85.5%,106%,101,91.2%,91.6%,79.2%,30.6%,27.5%,2.81% (active),104%,88.8%,
c1ccc(-c2nc3sc(-c4ccccc4)cn3n2)cc1,90.4%,85.5%,122%,76.1%,94.2%,56.2%,83.5%,90.1%,85.6,36.7%,99.9%,99.2%,94.9%,38.3%,88.9%,104%,81.1%,
COc1ccc(C(Cc2ccccc2)NCCN2CCOCC2)cc1 (stereo not drawn),96.4%,109%,94.7%,98.7%,102%,91.8%,100%,107%,98.7,85.4%,82.1%,105%,107%,89.2%,95.9%,86.6%,104%,

# — PubChem BioAssay (NCI)
